Experiment [1] is described as follows: qHTS assay to identify small molecule antagonists of the sonic hedgehog signaling (Shh) pathway (AID 1259369). Note: nearly all actives have a fitted effect of over 45% in size. A digest of the protocol: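 For antagonist detection, the reporter line received test compounds together with conditioned medium, incubated 24hr at 37 C, 5% CO2, then luminescence was recorded following 30min room-temperature luciferase reagent incubation.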
Background: In qHTS, concentration-response curves come from the screen itself.

Experiment [2] has as its target Estrogen receptor beta (Homo sapiens) (UniProt Q92731). Nature of the experiment: qHTS assay to identify small molecule agonists of the estrogen receptor beta (ER-beta) signaling pathway (AID 1259377; active = well fitted activation curve with a large enough effect in the signal ratio in the repeat runs, not every such curve was filed as active; the % refers to the signal ratio). A digest of the protocol: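 Ratiometric beta-lactamase FRET read-out came after 2 h substrate loading at room temperature. It followed 16 h compound treatment at 37C of GripTite HEK293T cells carrying a UAS-bla reporter, plated in 2% charcoal-stripped FBS medium.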

The nature of experiment [3]: qHTS assay to identify small molecule agonists of the androgen receptor (AR) signaling pathway in the presence of an antagonist - cell viability counter screen (AID 1259379; active = well fitted curve in the direction sought with a large enough effect in the repeat runs; an effect the other way counts as inactive or inconclusive;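 note: MDA-kb2 human breast cancer cells carrying an MMTV luciferase reporter; series mostly up to about 92 µM; nearly all actives have a fitted effect of over 25% in size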). A digest of the protocol: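 Seed MDA-kb2 at 3,000 cells/well; incubate 5 hr, 37C, 0% CO2. Add nilutamide to 3.0uM final, then pin compounds at 15 concentrations. Incubate 16 hr. Add CellTiter-Fluor at 15 hr, read fluorescence after 1 hr.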

In experiment [4] the target is Androgen receptor (Homo sapiens) (UniProt P10275). Nature of the experiment: qHTS assay to identify small molecule agonists of the androgen receptor (AR) signaling pathway in the presence of an antagonist (AID 1259381). Note: nearly all actives have a fitted effect of over 15% in size. A digest of the protocol: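 Test compounds at 15 concentrations were incubated for 16hr with MDA-kb2 reporter cells in presence of 3.0uM nilutamide (final). Signal: ONE-Glo luciferase luminescence.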

Experiment [5] has as its target Estrogen receptor (Homo sapiens) (UniProt P03372). As to the kind of experiment: qHTS assay to identify small molecule agonists of the estrogen receptor alpha (ER-alpha) signaling pathway in the presence of an antagonist (AID 1259383). For activation: top concentration of the series differs between compounds. Note: nearly all actives have a fitted effect of over 15% in size. Note: potency is the fitted concentration of half-maximal effect. The gist of the method: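 Stably transfected VM7Luc4E2 reporter cells, kept 5 days in charcoal-stripped serum, received ICI-182,780 at 10.0nM final before compound addition. Following 22hr incubation at 37C and 5% CO2, luciferase signal was read by luminescence.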

Experiment [6] can be described thus: qHTS assay to identify small molecule agonists or antagonists of the thyroid stimulating hormone receptor (TSHR) signaling pathway - wild type cell line counter screen (AID 1259384). A digest of the protocol: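 Wild-type Hek293 cells, 800/well, 18 h at 37C, then compound with Ro20-1724 for 30 min RT. cAMP by HTRF (cAMP-d2/anti-cAMP cryptate), 1 h RT, fluorescence read. 15 concentrations, triplicates.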

Experiment [7] concerns the target Thyrotropin receptor (Homo sapiens) (UniProt P16473). Nature of the experiment: qHTS assay to identify small molecule antagonists of the thyroid stimulating hormone receptor (TSHR) signaling pathway (AID 1259385). Note: nearly all actives have a fitted effect of over 20% in size. The gist of the method:
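TSHR-HEK293 cells (800/well) plated 18 h, then compounds with Ro20-1724 and TSH at 1.5 ng/mL final, 30 min at room temperature. cAMP quantified by HTRF (cAMP-d2/anti-cAMP-cryptate, 1 h); 15 concentrations in triplicate.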

The nature of experiment [8]: qHTS assay to identify small molecule agonists of the estrogen receptor alpha (ER-alpha) signaling pathway in the presence of an antagonist - cell viability counter screen (AID 1259386; active = well fitted curve in the direction sought with a large enough effect in the repeat runs; an effect the other way counts as inactive or inconclusive;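 note: series mostly up to about 92 µM; cells exposed to compounds for 22 h at 37 °C before the viability read; nearly all actives have a fitted effect of over 30% in size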). A digest of the protocol:
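Viability counter screen using VM7Luc4E2 (full-length ER-alpha, four ERE-luciferase). The cells were treated with compounds alongside ICI-182,780 10.0nM for 22hr, and live-cell protease fluorescence was quantified with CellTiter-Fluor.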

Experiment [9] concerns the target Progesterone receptor (Homo sapiens) (UniProt P06401). Nature of the experiment: qHTS assay to identify small molecule antagonists of the progesterone receptor (PR) signaling pathway (AID 1346795; active = well fitted inhibition curve with a large enough effect in the signal ratio in the repeat runs, not every such curve was filed as active; the % refers to the signal ratio; note: potency is the fitted concentration of half-maximal effect). The gist of the method:
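Antagonist mode with agonist R5020 at 1 nM final and 16 hr incubation at 37C. Reporter was beta-lactamase driven by UAS in HEK293T (PR-UAS-bla), 2% charcoal-stripped serum; signal from LiveBLAzer FRET substrate, 2 hr at room temperature.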

Experiment [10] can be described thus: qHTS assay to identify small molecule antagonists of the progesterone receptor (PR) signaling pathway - cell viability counter screen (AID 1346798; active = well fitted curve in the direction sought with a large enough effect in the repeat runs; an effect the other way counts as inactive or inconclusive; note: series mostly up to about 92 µM; nearly all actives have a fitted effect of over 50% in size). A digest of the protocol: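 Cytotoxicity read as CellTiter-Glo luminescence (30 min, room temperature) in the same wells as the beta-lactamase readout. HEK293T PR-UAS-bla cells in charcoal-stripped 2% FBS received compound and R5020, then 16 h at 37C, 5% CO2.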

Experiment [11] can be described thus: qHTS assay to identify small molecule agonists of the progesterone receptor (PR) signaling pathway - cell viability counter screen (AID 1346799). Note: nearly all actives have a fitted effect of over 45% in size. A digest of the protocol: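 Cytotoxicity measured by CellTiter-Glo luminescence (30 min, RT) in the same wells as the PR beta-lactamase agonist read. Those HEK293T cells had 16 h compound treatment at 37 C in 2% charcoal-stripped FBS medium.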

The nature of experiment [12]: qHTS assay to identify small molecule antagonists of the TGF-beta/Smad signaling pathway - cell viability counter screen (AID 1346824; active = well fitted curve in the direction sought with a large enough effect in the repeat runs; an effect the other way counts as inactive or inconclusive; note: nearly all actives have a fitted effect of over 50% in size). A digest of the protocol:
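SBE-bla HEK 293T cells, incubated overnight, then compound plus 0.25 ng/mL TGF-beta1 (stock added) for 5 hr at 37 C. Viability was read in the same wells by CellTiter-Glo luminescence after 30 min at room temperature.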

A short description of experiment [13]: qHTS assay to identify small molecule agonists of the TGF-beta/Smad signaling pathway - cell viability counter screen (AID 1346829; active = well fitted curve in the direction sought with a large enough effect in the repeat runs; an effect the other way counts as inactive or inconclusive; note: top concentration of the series differs between compounds; nearly all actives have a fitted effect of over 45% in size). A digest of the protocol: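 In parallel with the Smad reporter read, viability of HEK 293T cells stably carrying SBE-bla is quantified by ATP luminescence following 5 hr compound treatment.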
Experiment [14] has as its target Thyrotropin-releasing hormone receptor (Homo sapiens) (UniProt P34981). Nature of the experiment: qHTS assay to identify small molecule antagonists of the thyrotropin-releasing hormone receptor (TRHR) signaling pathway (AID 1346877; active = well fitted inhibition curve with a large enough effect in the repeat runs, not every such curve was filed as active; note: series mostly up to about 51 µM). The gist of the method: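 Following an 18 h incubation at 37 °C and a 2 h calcium dye load, TRHR-HEK293 cells were exposed to compound (5 min, room temperature) and challenged with TRH, 1 nM final.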

Experiment [15] has the same target. As to the kind of experiment: qHTS assay to identify small molecule agonists of the thyrotropin-releasing hormone receptor (TRHR) signaling pathway (AID 1346891). For activation: series mostly up to about 58 µM. Note: potency is the fitted concentration of half-maximal effect. The gist of the method:
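Agonist-mode intracellular calcium readout: kinetic fluorescence over 3 min at 1 s intervals after compound addition to TRHR-HEK293 cells (18 h seeded, 2 h dye-loaded at 37 C). Fifteen concentrations, triplicates.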

For experiment [16], the target named is Estrogen receptor beta (Homo sapiens) (UniProt Q92731). Nature of the experiment: qHTS assay to identify small molecule antagonists of the estrogen receptor beta (ER-beta) signaling pathway (AID 1259378; active = well fitted inhibition curve with a large enough effect in the signal ratio in the repeat runs, not every such curve was filed as active; the % refers to the signal ratio). A digest of the protocol:
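ER-beta-UAS-bla HEK293T cells in 2% charcoal-stripped FBS medium treated with compound plus 1nM final 17-beta-estradiol for 16 hr at 37C. Beta-lactamase reporter read by FRET substrate fluorescence after 2 hours at room temperature.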

Experiment [17] is described as follows: qHTS assay to identify small molecule agonists of the estrogen receptor beta (ER-beta) signaling pathway - cell viability counter screen (AID 1259380; active = well fitted curve in the direction sought with a large enough effect in the repeat runs; an effect the other way counts as inactive or inconclusive; note: nearly all actives have a fitted effect of over 30% in size; note: potency is the fitted concentration of half-maximal effect). A digest of the protocol: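 CellTiter-Glo read, 30 min RT, same wells as bla assay; cells ER-beta-UAS-bla HEK293T; 16 hr compound, 37C; medium 2% charcoal-stripped FBS.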
Experiment [18] in a line: qHTS assay to identify small molecule antagonists of the estrogen receptor beta (ER-beta) signaling pathway - cell viability counter screen (AID 1259382; active = well fitted curve in the direction sought with a large enough effect in the repeat runs; an effect the other way counts as inactive or inconclusive; note: series mostly up to about 92 µM; nearly all actives have a fitted effect of over 55% in size). A digest of the protocol:
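In this multiplexed counter screen, cells were seeded at 2,000 per well in medium with 2% charcoal-stripped FBS and incubated 6 hr before compound and 1nM final E2 were added. Sixteen hours later, ATP-based luminescence reported viability.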

In experiment [19] the target is Progesterone receptor (Homo sapiens) (UniProt P06401). Nature of the experiment: qHTS assay to identify small molecule agonists of the progesterone receptor (PR) signaling pathway (AID 1346784). Note: nearly all actives have a fitted effect of over 30% in size. Note: potency is the fitted concentration of half-maximal effect. A digest of the protocol: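 Agonist qHTS: compounds pinned onto 3,000 PR-UAS-bla HEK 293T cells per well in charcoal-stripped serum medium, 16hr at 37C, then beta-lactamase activity measured by LiveBLAzer FRET fluorescence after 2 hours at room temperature.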

The nature of experiment [20]: qHTS assay to identify small molecule agonists of the TGF-beta/Smad signaling pathway (AID 1346859; active = well fitted activation curve with a large enough effect in the signal ratio in the repeat runs, not every such curve was filed as active; the % refers to the signal ratio; note: series mostly up to about 77 µM). A digest of the protocol:
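Fluorescence (ex 405 nm; em 460 and 530 nm) was read 2 h after LiveBLAzer FRET substrate at RT. The preceding compound treatment of overnight-plated SBE-bla HEK293T cells lasted 5 h at 37 C.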

Results on 7 compounds are retold here after PubChem BioAssay (Tox21).

Values without a mark were called inactive. Results filed as inconclusive are left out. Active and inactive are the calls of the source. Unless noted, calls come from the whole dose curve.

Progesterone receptor (Homo sapiens), sequence (P06401 whole entry, looked up): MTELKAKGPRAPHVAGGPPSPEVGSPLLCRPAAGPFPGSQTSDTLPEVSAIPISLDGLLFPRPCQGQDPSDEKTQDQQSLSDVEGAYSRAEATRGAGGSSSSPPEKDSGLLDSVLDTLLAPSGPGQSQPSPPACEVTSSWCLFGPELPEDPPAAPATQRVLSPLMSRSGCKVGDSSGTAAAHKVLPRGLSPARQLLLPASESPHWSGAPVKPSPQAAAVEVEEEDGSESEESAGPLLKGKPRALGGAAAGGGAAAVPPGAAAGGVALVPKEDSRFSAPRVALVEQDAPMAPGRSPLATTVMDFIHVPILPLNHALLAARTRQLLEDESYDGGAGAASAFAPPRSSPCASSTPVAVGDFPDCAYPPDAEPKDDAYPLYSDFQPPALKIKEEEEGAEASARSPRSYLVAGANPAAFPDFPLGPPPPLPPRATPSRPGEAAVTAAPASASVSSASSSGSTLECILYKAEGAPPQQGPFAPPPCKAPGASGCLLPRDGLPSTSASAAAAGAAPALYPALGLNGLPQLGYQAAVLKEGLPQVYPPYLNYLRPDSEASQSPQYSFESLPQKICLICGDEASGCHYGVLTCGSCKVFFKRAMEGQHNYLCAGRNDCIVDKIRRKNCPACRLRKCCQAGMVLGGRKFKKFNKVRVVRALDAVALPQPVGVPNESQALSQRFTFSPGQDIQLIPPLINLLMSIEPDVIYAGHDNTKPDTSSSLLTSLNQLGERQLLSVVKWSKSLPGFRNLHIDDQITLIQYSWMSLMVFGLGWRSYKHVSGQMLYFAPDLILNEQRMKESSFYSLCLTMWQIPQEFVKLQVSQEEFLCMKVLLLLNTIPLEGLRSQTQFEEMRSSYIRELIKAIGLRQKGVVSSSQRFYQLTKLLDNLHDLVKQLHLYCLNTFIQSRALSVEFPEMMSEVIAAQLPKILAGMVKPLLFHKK
Estrogen receptor (Homo sapiens), sequence (P03372 whole entry, looked up): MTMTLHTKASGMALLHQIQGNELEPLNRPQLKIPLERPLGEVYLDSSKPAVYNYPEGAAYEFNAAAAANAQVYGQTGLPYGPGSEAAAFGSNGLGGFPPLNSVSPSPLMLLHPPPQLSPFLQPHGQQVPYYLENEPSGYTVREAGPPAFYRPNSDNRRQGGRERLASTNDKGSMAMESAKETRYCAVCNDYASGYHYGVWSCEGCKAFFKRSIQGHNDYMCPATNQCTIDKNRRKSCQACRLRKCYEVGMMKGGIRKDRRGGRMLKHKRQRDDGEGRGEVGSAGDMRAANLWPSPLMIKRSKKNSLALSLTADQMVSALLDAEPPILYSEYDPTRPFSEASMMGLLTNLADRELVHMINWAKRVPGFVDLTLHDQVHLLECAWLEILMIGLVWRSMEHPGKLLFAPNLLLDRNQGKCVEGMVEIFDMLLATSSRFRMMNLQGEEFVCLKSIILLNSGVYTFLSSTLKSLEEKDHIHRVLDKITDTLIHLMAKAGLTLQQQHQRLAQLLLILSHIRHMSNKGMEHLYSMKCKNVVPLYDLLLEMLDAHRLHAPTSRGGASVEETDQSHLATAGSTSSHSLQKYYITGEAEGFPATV
Estrogen receptor beta (Homo sapiens), sequence (Q92731 whole entry, looked up): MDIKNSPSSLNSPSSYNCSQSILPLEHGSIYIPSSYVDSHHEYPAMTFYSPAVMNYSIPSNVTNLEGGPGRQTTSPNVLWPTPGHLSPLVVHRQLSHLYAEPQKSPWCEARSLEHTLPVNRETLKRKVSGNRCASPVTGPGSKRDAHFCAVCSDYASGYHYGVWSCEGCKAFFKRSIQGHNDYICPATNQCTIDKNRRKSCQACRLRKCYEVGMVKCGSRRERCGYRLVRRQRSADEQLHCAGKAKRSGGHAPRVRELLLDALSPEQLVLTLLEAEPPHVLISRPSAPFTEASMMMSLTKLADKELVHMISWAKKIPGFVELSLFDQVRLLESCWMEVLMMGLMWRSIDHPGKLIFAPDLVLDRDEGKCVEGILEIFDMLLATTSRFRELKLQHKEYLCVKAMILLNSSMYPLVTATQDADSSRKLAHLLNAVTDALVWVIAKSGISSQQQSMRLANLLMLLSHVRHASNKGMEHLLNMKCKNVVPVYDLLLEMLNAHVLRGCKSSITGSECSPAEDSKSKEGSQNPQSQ
Androgen receptor (Homo sapiens), sequence (P10275 whole entry, looked up): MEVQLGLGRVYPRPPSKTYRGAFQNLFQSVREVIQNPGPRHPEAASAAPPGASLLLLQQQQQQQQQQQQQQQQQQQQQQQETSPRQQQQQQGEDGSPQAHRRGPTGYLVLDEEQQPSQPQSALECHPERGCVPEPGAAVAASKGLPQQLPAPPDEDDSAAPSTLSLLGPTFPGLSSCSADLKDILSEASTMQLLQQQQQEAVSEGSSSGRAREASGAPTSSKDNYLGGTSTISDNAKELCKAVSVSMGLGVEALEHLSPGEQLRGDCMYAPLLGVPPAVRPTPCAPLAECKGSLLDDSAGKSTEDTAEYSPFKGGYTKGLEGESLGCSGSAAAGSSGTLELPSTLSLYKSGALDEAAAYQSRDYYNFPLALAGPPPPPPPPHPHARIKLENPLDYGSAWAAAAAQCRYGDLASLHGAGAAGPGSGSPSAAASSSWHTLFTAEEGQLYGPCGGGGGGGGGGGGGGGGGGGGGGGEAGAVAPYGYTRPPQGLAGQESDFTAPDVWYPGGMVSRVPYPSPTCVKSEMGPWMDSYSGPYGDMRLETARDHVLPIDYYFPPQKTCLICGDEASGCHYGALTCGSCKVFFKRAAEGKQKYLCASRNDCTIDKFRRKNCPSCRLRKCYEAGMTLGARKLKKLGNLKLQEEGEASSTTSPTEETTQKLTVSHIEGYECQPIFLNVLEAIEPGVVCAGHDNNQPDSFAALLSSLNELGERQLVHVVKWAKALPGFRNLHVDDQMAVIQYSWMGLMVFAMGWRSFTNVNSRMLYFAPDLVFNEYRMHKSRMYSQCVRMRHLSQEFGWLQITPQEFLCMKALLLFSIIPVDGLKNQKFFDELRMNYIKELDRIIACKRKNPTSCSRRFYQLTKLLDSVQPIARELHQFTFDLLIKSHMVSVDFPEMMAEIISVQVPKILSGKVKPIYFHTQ
Thyrotropin receptor (Homo sapiens), sequence (P16473 whole entry, looked up): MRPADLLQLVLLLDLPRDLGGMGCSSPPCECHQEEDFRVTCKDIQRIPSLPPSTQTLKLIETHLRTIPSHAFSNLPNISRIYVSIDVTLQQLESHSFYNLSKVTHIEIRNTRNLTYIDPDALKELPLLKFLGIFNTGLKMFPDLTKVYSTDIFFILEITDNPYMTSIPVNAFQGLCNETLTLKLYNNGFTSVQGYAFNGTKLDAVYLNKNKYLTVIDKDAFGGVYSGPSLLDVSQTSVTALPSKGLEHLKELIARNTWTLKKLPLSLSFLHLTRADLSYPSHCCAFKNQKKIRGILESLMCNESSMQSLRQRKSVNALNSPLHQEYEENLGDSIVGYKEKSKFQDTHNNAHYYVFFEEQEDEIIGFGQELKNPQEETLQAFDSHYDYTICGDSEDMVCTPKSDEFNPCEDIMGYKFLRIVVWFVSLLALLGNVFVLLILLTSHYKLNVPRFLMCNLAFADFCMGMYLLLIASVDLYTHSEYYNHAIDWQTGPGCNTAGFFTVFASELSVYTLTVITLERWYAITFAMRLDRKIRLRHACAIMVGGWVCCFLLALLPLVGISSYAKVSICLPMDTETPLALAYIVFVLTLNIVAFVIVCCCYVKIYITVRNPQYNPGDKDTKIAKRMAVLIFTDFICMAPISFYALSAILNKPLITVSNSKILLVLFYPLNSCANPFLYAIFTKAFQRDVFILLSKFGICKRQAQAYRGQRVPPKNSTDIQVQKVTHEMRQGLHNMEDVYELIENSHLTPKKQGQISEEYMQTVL
Thyrotropin-releasing hormone receptor (Homo sapiens), sequence (P34981 whole entry, looked up): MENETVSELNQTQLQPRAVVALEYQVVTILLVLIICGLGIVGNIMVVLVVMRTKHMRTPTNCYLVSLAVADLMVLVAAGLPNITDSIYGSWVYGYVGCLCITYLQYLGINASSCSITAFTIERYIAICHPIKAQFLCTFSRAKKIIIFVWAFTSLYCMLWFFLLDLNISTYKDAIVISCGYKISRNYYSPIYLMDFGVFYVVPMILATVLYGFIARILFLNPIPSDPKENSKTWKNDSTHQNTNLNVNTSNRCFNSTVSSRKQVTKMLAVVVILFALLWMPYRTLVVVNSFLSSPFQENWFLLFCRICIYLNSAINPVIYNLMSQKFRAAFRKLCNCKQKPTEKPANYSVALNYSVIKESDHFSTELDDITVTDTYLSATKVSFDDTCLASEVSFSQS

In the case of `CCCCCOc1ccc(C2SC(=O)NC2=O)cc1OCC` (centres undefined), the Potency result in [1], in [3], in [4], in experiment [5], in [7] and in experiment [8] was “inactive” each time. Further, the Potency entry in [9], in experiment [10], in [11] and in experiment [15] was “inactive” each time. The outcome in [2], in [6], in experiment [12], in [13] and in experiment [14] was inactive.
Take `CCC/C=C/CO`: the Potency entry in experiment [1], in [16], in experiment [3], in [17], in [7] and in experiment [8] was “inactive” in each case. The Potency result in experiment [19], in experiment [9] and in experiment [15] was “inactive” throughout. The result in experiment [18], in experiment [6], in experiment [12], in [13], in experiment [20] and in [14] was inactive.
Consider `Cc1cc2nc(N)sc2cc1C`, for which the Potency result in experiment [1], in experiment [3], in experiment [4], in [7], in experiment [8] and in [19] was “inactive” in each case. Further, the Potency entry in experiment [10] and in experiment [11] was “inactive” throughout. For the same compound, the Potency in experiment [17] was 30.9 µM (active). For the same compound, the result in experiment [6], in experiment [12], in [13] and in experiment [20] was inactive.
As to `O=C1CCCCC1C1CCCCC1` (centres undefined), the Potency entry in [1], in experiment [3], in experiment [17], in [5], in experiment [7] and in [8] was “inactive” in each case. The Potency entry in [19], in experiment [9], in [10], in experiment [11] and in experiment [15] was “inactive” each time. The result in [18], in experiment [6], in [12], in [13], in experiment [20] and in [14] was inactive.
For `O=C(CC(=O)C(F)(F)F)c1ccccc1`, the Potency result in [1], in experiment [3], in experiment [8], in [9] and in [11] was “inactive” throughout. Besides, the compound was called inactive in [2], in experiment [18], in experiment [6], in experiment [12], in [13] and in experiment [20]. Besides, the Potency is 9.83 µM (active) in experiment [5], 8.76 µM (active) in experiment [19] and 39.5 µM (active) in [15].
In the case of `CC(C)(C)c1cccc(O)c1`, the Potency entry in experiment [1], in [3], in experiment [17], in experiment [4], in [5] and in [7] was “inactive” in each case. For the same compound, the Potency entry in experiment [8], in experiment [19], in [9], in experiment [10], in [11] and in experiment [15] was “inactive” in each case. Besides, the outcome in experiment [18], in [6], in experiment [12], in experiment [13], in [20] and in experiment [14] was inactive.
For the compound `CCCOc1ccc2c(c1)CC[C@@H]1[C@@H]2CC[C@]2(C)C(OC)CC[C@@H]12` (some centres undefined), the Potency entry in experiment [1], in experiment [16], in [3], in experiment [17], in experiment [4] and in [5] was “inactive” throughout. Besides, the Potency entry in [7], in [8], in experiment [10] and in experiment [15] was “inactive” in each case. Also, the result in [18], in experiment [6], in [12], in [13], in [20] and in experiment [14] was inactive. The Potency in experiment [9] was 15 µM (active).
